# “And” between values parts separate entries of the source, which are not always exact repeats. Equal values may be shown once. A structure can be active in one record and inactive in another. The source made the active and inactive calls. The calls were made as follows: active = hit-call score of the fitted dose curve at least 0.9, where 1 is the maximum; inactive = score below 0.9.
# How the values were obtained:
# [1] = read-out: Macrophage colony-stimulating factor (MCSF), CSF1 (gene 1435); assay: BSK_hDFCGF_MCSF: BioMAP Diversity Plus: hDFCGF Assay for Macrophage colony-stimulating factor (MCSF) Biomarker Activity (AID 2283060); conditions: primary human foreskin fibroblasts; actives raise or lower the signal
# Method in brief: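 M-CSF levels read by ELISA at 24 h post-dosing in human skin fibroblasts. Parallel cultures stained with SRB assessed cytotoxicity at the same time point; response fitted in both directions against the DMSO baseline.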
# [2] = BSK_hDFCGF_SRB: Viability Assessment in the BioMAP Diversity Plus: hDFCGF Assay (AID 2283061); conditions: primary human foreskin fibroblasts;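 also: cells exposed to compound for 24 h before the read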
# Method in brief: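 Viability was read as total protein: after 10% TCA fixation, wells were stained with 0.1% sulforhodamine B and read at 560 nm. Primary human foreskin fibroblasts were dosed for 24 h, with bidirectional fitting versus DMSO.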
# [3] = read-out: Monokine induced gamma interferon (MIG), CXCL9 (gene 4283); assay: BSK_hDFCGF_MIG: BioMAP Diversity Plus: hDFCGF Assay for Monokine induced gamma interferon (MIG) Biomarker Activity (AID 2283063); conditions: primary human foreskin fibroblasts; actives raise or lower the signal
# Method in brief: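 Human primary foreskin fibroblasts in the hDFCGF system, exposed to test chemical for 24 h; MIG measured by ELISA. Bidirectional curve fitting against DMSO negative control as activity baseline.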
# [4] = read-out: Matrix Metallopeptidase 1 (MMP1), MMP1 (gene 4312); assay: BSK_hDFCGF_MMP1: BioMAP Diversity Plus: hDFCGF Assay for Matrix Metallopeptidase 1 (MMP1) Biomarker Activity (AID 2283064); conditions: primary human foreskin fibroblasts; actives raise or lower the signal
# Method in brief: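 hDFCGF primary fibroblasts (human foreskin); chemical added; 24 h; MMP1 by ELISA; bidirectional fit vs DMSO.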
# [5] = read-out: Vascular cell adhesion molecule 1 (VCAM1), VCAM1 (gene 7412); assay: BSK_hDFCGF_VCAM1: BioMAP Diversity Plus: hDFCGF Assay for Vascular cell adhesion molecule 1 (VCAM1) Biomarker Activity (AID 2283065); conditions: primary human foreskin fibroblasts; actives raise or lower the signal;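 as to AC50: VCAM-1 protein level quantified by ELISA after 24 h chemical exposure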
# Method in brief: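 ELISA readout of VCAM-1 on human dermal fibroblast primary cultures, 24 h after chemical exposure. Gain or loss of signal fitted in both directions against DMSO baseline.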
# [6] = read-out: Plasminogen activator inhibitor-1 (PAI1), SERPINE1 (gene 5054); assay: BSK_hDFCGF_PAI1: BioMAP Diversity Plus: hDFCGF Assay for Plasminogen activator inhibitor-1 (PAI1) Biomarker Activity (AID 2283066); conditions: primary human foreskin fibroblasts; actives raise or lower the signal
# Method in brief: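 Human foreskin fibroblast primary cells, 24 h chemical exposure; PAI-1 measured by ELISA. Bidirectional fitting relative to DMSO; parallel cultures stained with SRB for total protein to flag overt cytotoxicity.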
# [7] = read-out: Intercellular Adhesion Molecule 1 (ICAM1), ICAM1 (gene 3383); assay: BSK_KF3CT_ICAM1: BioMAP Diversity Plus: KF3CT Assay for Intercellular Adhesion Molecule 1 (ICAM1) Biomarker Activity (AID 2283067); conditions: primary human keratinocytes with fibroblasts; actives raise or lower the signal
# Method in brief: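 Cell-surface ICAM-1 was measured by ELISA 24 h after dosing primary human skin keratinocytes co-cultured with fibroblasts. Parallel SRB staining tracked overt cytotoxicity. Gain or loss of signal was fitted relative to DMSO.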
# [8] = read-out: Interferon-gamma inducible Protein 10 (IP10), CXCL10 (gene 3627); assay: BSK_KF3CT_IP10: BioMAP Diversity Plus: KF3CT Assay for Interferon-gamma inducible Protein 10 (IP10) Biomarker Activity (AID 2283068); conditions: primary human keratinocytes with fibroblasts; actives raise or lower the signal
# Method in brief: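 In a primary skin co-culture of keratinocytes and fibroblasts, IP-10 is quantified by ELISA at 24 h after dosing. SRB staining of parallel wells monitors overt toxicity. Curves are fitted both directions against DMSO.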
# [9] = BSK_KF3CT_SRB: Viability Assessment in the BioMAP Diversity Plus: KF3CT Assay (AID 2283069); conditions: primary human keratinocytes with fibroblasts;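 also: total protein by sulforhodamine B staining as a cytotoxicity measure; read 24 h after compound addition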
# Method in brief: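 Keratinocytes co-cultured with foreskin fibroblasts (human primary); chemical added, 24 h; fix 10% TCA, stain 0.1% SRB, A560. Bidirectional fit vs DMSO.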
# [10] = read-out: Interleukin-1 alpha (IL1a), IL1A (gene 3552); assay: BSK_KF3CT_IL1a: BioMAP Diversity Plus: KF3CT Assay for Interleukin-1 alpha (IL1a) Biomarker Activity (AID 2283070); conditions: primary human keratinocytes with fibroblasts; actives raise or lower the signal
# Method in brief: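 Chemicals were dosed onto co-cultured human keratinocytes and foreskin fibroblasts, IL-1a was quantified by ELISA at 24 h, and activity was fitted in both directions relative to DMSO controls.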
# [11] = read-out: TIMP metallopeptidase inhibitor 2 (TIMP2), TIMP2 (gene 7077); assay: BSK_KF3CT_TIMP2: BioMAP Diversity Plus: KF3CT Assay for TIMP metallopeptidase inhibitor 2 (TIMP2) Biomarker Activity (AID 2283071); conditions: primary human keratinocytes with fibroblasts; actives raise or lower the signal
# Method in brief: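 Co-culture of human primary keratinocytes and foreskin fibroblasts, measured 24 h after chemical dosing. TIMP-2 quantified by ELISA and fitted in both directions relative to DMSO. Cytotoxicity checked in parallel cultures by SRB total-protein staining.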
# [12] = read-out: Transforming growth factor beta 1 (TGFb1), TGFB1 (gene 7040); assay: BSK_KF3CT_TGFb1: BioMAP Diversity Plus: KF3CT Assay for Transforming growth factor beta 1 (TGFb1) Biomarker Activity (AID 2283072); conditions: primary human keratinocytes with fibroblasts; actives raise or lower the signal
# Method in brief: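 Human keratinocyte/foreskin fibroblast co-culture; TGF-b1 measured by ELISA 24 h after dosing, fitted bidirectionally versus DMSO. Cytotoxicity checked in parallel cultures by total protein (SRB staining, 560 nm).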
# [13] = read-out: C-C motif chemokine 2 (Homo sapiens) (UniProt P13500); assay: BSK_KF3CT_MCP1: BioMAP Diversity Plus: KF3CT Assay for Monocyte Chemoattractant Protein 1 (MCP1/CCL2) Biomarker Activity (AID 2283073); conditions: primary human keratinocytes with fibroblasts; actives raise or lower the signal
# Method in brief: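 ELISA read-out of MCP-1, 24 h post-dose, in primary human skin keratinocytes co-cultured with fibroblasts. Parallel SRB staining monitors cytotoxicity; changes fitted both directions relative to DMSO.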
# [14] = read-out: Matrix Metallopeptidase 9 (MMP9), MMP9 (gene 4318); assay: BSK_KF3CT_MMP9: BioMAP Diversity Plus: KF3CT Assay for Matrix Metallopeptidase 9 (MMP9) Biomarker Activity (AID 2283074); conditions: primary human keratinocytes with fibroblasts; actives raise or lower the signal;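 as to AC50: MMP9 protein level quantified by ELISA in the co-culture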
# Method in brief: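 Human keratinocyte/foreskin fibroblast co-culture; compound added; 24 h; MMP-9 by ELISA; bidirectional fit vs DMSO baseline.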
# [15] = read-out: urokinase plasminogen activator (uPA), PLAU (gene 5328); assay: BSK_KF3CT_uPA: BioMAP Diversity Plus: KF3CT Assay for urokinase plasminogen activator (uPA) Biomarker Activity (AID 2283075); conditions: primary human keratinocytes with fibroblasts; actives raise or lower the signal
# Method in brief: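 ELISA readout of uPA, analyzed for signal gain or loss relative to DMSO, from a human primary keratinocyte–foreskin fibroblast co-culture measured 24 h after chemical treatment.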
# [16] = read-out: CD40, CD40 (gene 958); assay: BSK_LPS_CD40: BioMAP Diversity Plus: LPS Assay for CD40 Biomarker Activity (AID 2283076); conditions: primary human HUVEC with PBMC; actives raise or lower the signal
# Method in brief: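 In the LPS system of human endothelial cells with peripheral blood mononuclear cells, CD40 levels were read by ELISA 24 h post-treatment. Signal changes in either direction were fitted against the DMSO baseline, with parallel SRB protein staining.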
# [17] = read-out: E-selectin (Homo sapiens) (UniProt P16581); assay: BSK_LPS_Eselectin: BioMAP Diversity Plus: LPS Assay for Eselectin Biomarker Activity (AID 2283077); conditions: primary human HUVEC with PBMC; actives raise or lower the signal
# Method in brief: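 E-selectin ELISA on LPS-stimulated endothelial cell/PBMC co-cultures, read 24 h post-treatment; gains and losses fitted against DMSO. Parallel SRB staining (0.1% SRB after 10% TCA fixation, 560 nm) flags overt cytotoxicity.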
# [18] = read-out: Interleukin-8 (IL8), CXCL8 (gene 3576); assay: BSK_LPS_IL8: BioMAP Diversity Plus: LPS Assay for Interleukin-8 (IL8) Biomarker Activity (AID 2283078); conditions: primary human HUVEC with PBMC; actives raise or lower the signal
# Method in brief: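 ELISA read-out of IL-8 after 24 h chemical treatment of LPS-activated endothelial/PBMC human primary co-cultures. Changes either up or down relative to DMSO; overt cytotoxicity checked by sulforhodamine B staining in parallel wells.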
# [19] = read-out: TIMP metallopeptidase inhibitor 1 (TIMP1), TIMP1 (gene 7076); assay: BSK_hDFCGF_TIMP1: BioMAP Diversity Plus: hDFCGF Assay for TIMP metallopeptidase inhibitor 1 (TIMP1) Biomarker Activity (AID 2283062); conditions: primary human foreskin fibroblasts; actives raise or lower the signal
# Method in brief: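 TIMP-1 measured by ELISA 24 h after chemical dosing of primary human skin fibroblasts, with gain or loss fitted relative to DMSO. Parallel SRB staining (560 nm) monitored overt cytotoxicity.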
# [20] = BSK_LPS_SRB: Viability Assessment in the BioMAP Diversity Plus: LPS Assay (AID 2283079); conditions: primary human HUVEC with PBMC;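 also: total protein by sulforhodamine B absorbance as a cytotoxicity measure; measured one day after compound addition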
# Method in brief: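 SRB viability endpoint: cells fixed with 10% TCA, stained with 0.1% SRB, read at 560 nm, 24 h post-dose. HUVEC/PBMC co-culture; signal change in either direction scored relative to DMSO.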
# Sequence of E-selectin (Homo sapiens) (P16581 whole entry, looked up): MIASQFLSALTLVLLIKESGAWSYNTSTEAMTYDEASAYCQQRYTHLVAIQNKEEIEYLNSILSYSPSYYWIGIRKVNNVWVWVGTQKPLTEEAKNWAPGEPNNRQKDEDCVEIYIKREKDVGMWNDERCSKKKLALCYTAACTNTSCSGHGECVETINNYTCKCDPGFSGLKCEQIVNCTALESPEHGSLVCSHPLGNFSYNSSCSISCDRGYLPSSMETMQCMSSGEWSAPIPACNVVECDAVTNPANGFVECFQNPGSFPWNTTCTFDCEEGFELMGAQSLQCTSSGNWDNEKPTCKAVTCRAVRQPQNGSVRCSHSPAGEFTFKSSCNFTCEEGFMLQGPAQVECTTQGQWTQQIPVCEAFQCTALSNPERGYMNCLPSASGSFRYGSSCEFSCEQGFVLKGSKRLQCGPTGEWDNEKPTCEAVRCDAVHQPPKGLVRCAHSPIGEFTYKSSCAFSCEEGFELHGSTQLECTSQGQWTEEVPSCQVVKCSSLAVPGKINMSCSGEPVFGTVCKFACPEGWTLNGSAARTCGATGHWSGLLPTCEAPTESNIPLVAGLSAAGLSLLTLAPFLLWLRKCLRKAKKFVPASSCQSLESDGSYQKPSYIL
compound,measurement,setting,value
COc1ccc(C(=O)/C(Br)=C\C(=O)O)cc1,AC50,[1],15.4 µM (active) and 20 µM (active)
same,AC50,[2],29.4 µM (active)
same,AC50,[3],28 µM (active) and 31.3 µM (active)
same,AC50,[4],33.5 µM (active) and 30.7 µM (active)
same,AC50,[5],14.7 µM (active) and 7.59 µM (active)
same,AC50,[6],28.9 µM (active)
same,outcome,[6],inactive
same,AC50,[7],20 µM (active)
same,AC50,[8],30.6 µM (active) and 30.2 µM (active)
same,AC50,[9],32 µM (active)
same,outcome,[9],inactive
same,AC50,[10],20 µM (active) and 24.8 µM (active)
same,AC50,[11],20 µM (active)
same,AC50,[12],20 µM (active) and 6.52 µM (active)
same,AC50,[13],33 µM (active) and 35 µM (active)
same,AC50,[14],25.6 µM (active) and 23.3 µM (active)
same,AC50,[15],31.7 µM (active)
same,outcome,[15],inactive
same,AC50,[16],10.2 µM (active) and 16 µM (active)
same,AC50,[17],25.3 µM (active) and 30.3 µM (active)
same,AC50,[18],20 µM (active)
CC1=CC=C(C(C)C)CC1,outcome,[1],inactive
same,outcome,[2],inactive
same,outcome,[19],inactive
same,outcome,[3],inactive
same,outcome,[4],inactive
same,outcome,[5],inactive
same,outcome,[6],inactive
same,outcome,[7],inactive
same,outcome,[8],inactive
same,outcome,[9],inactive
same,outcome,[10],inactive
same,outcome,[11],inactive
same,outcome,[12],inactive
same,outcome,[13],inactive
same,outcome,[14],inactive
same,outcome,[15],inactive
same,outcome,[16],inactive
same,outcome,[17],inactive
same,outcome,[18],inactive
same,outcome,[20],inactive
C=CC(=O)OCCCCCCCC(C)C,AC50,[1],20 µM (active)
same,AC50,[2],25.6 µM (active)
same,outcome,[19],inactive
same,AC50,[3],20 µM (active)
same,outcome,[4],inactive
same,AC50,[6],5.93 µM (active)
same,outcome,[7],inactive
same,outcome,[8],inactive
same,outcome,[9],inactive
same,outcome,[10],inactive
same,outcome,[11],inactive
same,outcome,[12],inactive
same,outcome,[13],inactive
same,outcome,[14],inactive
same,outcome,[15],inactive
same,outcome,[16],inactive
same,outcome,[17],inactive
same,outcome,[18],inactive
CCCCCC1=CCCC1=O,outcome,[1],inactive
same,outcome,[2],inactive
same,outcome,[3],inactive
same,AC50,[4],16 nM (active)
same,outcome,[6],inactive
same,outcome,[7],inactive
same,outcome,[8],inactive
same,outcome,[9],inactive
same,outcome,[10],inactive
same,outcome,[11],inactive
same,outcome,[12],inactive
same,outcome,[13],inactive
same,outcome,[14],inactive
same,outcome,[15],inactive
same,outcome,[16],inactive
same,outcome,[17],inactive
same,outcome,[18],inactive
